{
  "source": "paper PMC4552634",
  "about": "“A New Set of Chemical Starting Points with Plasmodium falciparum Transmission-Blocking Potential for Antimalarial Drug Discovery” (PLoS ONE, 2015)",
  "note": "In all, about 13,000 compounds went through this assay and about 3,200 (25%) showed an effect of 50% or more. This is one part of the list.",
  "data": [
    {"system": "P. falciparum stage V gametocytes", "design": "BacTiter-Glo ATP luminescence viability of purified stage V gametocytes in 384-well plates, per cent inhibition versus DMSO", "settings": "48 h, 5 µM; inhibitor", "units": {"% Inhibition": "%"}, "values": [
      {"molecule": "Cc1ccc2[nH]c(-c3ccc(/C=C/C(=O)NC4CCN(Cc5ccccc5)CC4)cc3)nc2c1C", "note": "[TCMDC-140451]", "% Inhibition": -45.16},
      {"molecule": "OCCn1c(CNCCCNc2nc3ccccc3[nH]2)cc2c(Cl)cc(Cl)cc21", "note": "[TCMDC-140142]", "% Inhibition": 2.661},
      {"molecule": "CCN(CC)/C(=N/C(=N)NCc1ccc(Cl)cc1Cl)NCCCCCCN/C(=N\\C(=N)NCc1ccc(Cl)cc1Cl)N(CC)CC", "note": "[TCMDC-131819]", "% Inhibition": 120},
      {"molecule": "CCCN=CNc1cc(-c2csc(N=C(N)N)n2)cc([N+](=O)[O-])c1", "note": "[TCMDC-137246]", "% Inhibition": -47.16},
      {"molecule": "CN(C)C(=O)c1ccc(CN(Cc2ccc3c(c2)OCCO3)Cc2ccc3c(c2)OCO3)cc1", "note": "[TCMDC-136612]", "% Inhibition": -1.47},
      {"molecule": "CCCCCCN1CCN(Cc2cccc(NC(=O)c3cc4ccccc4s3)c2)CC1", "note": "[TCMDC-134621]", "% Inhibition": -21.73},
      {"molecule": "COc1ccc(CCNCCCCCCNCCc2ccc(Cl)c3ccccc23)cc1OC", "note": "[TCMDC-131270]", "% Inhibition": 116.7},
      {"molecule": "Cc1cc(C)c(C)c(OCCCON2C(N)=NC(N)=NC2(C)C)c1C", "note": "[TCMDC-131791]", "% Inhibition": -4.975},
      {"molecule": "CC(C)NCc1cccc(-c2cccc(NC(=O)c3cccc(C#N)c3)c2)c1", "note": "[TCMDC-132662]", "% Inhibition": 13.1},
      {"molecule": "O=C(Nc1cccc(-c2nn3ccccc3c2-c2ccnc(Nc3ccccc3)n2)c1)c1c(F)cccc1F", "note": "[TCMDC-135526]", "% Inhibition": -37.81},
      {"molecule": "O=[N+]([O-])c1ccc(-c2nc3cc(C4=NC5CCCCC5N4)ccc3[nH]2)cc1", "note": "(stereo not drawn) [TCMDC-137220]", "% Inhibition": 5.239},
      {"molecule": "CCc1c[nH]c2c(N3CCCCC3=O)cc(C(=O)N[C@@H](Cc3ccccc3)[C@H](O)CNCc3cccc(OC)c3)cc12", "note": "[TCMDC-134156]", "% Inhibition": 3.442},
      {"molecule": "CC(Cc1ccc(SCCSc2ccccc2)cc1)NCC(O)c1cccc(Cl)c1", "note": "(centres unmarked) [TCMDC-131515]", "% Inhibition": 37.98},
      {"molecule": "COc1ccc2nccc([C@@H](O)CN3CCC(NCCNc4ccccn4)CC3)c2c1", "note": "[TCMDC-140562]", "% Inhibition": 28.84},
      {"molecule": "CC(C)(C)[C@@H](Nc1ccc(C#N)c2ccccc12)C(=O)NC1(Cc2ccc(O)c(Br)c2)CCCC1", "note": "[TCMDC-136784]", "% Inhibition": 27.12},
      {"molecule": "COc1cccc(CCN(Cc2ccccc2-c2ccc(CNC3CC(C)(C)NC(C)(C)C3)cc2)C(=O)NC2CCCCC2)c1", "note": "[TCMDC-141577]", "% Inhibition": 108.7},
      {"molecule": "CCc1ccc(-n2c(NC(=O)c3ccccc3)nc3ccc(S(=O)(=O)NC(C)C(C)C)cc32)cc1", "note": "(centres unmarked) [TCMDC-136236]", "% Inhibition": 39.19},
      {"molecule": "CS(=O)(=O)Nc1ccc2[nH]cc(C3CCN(CC4CCC(NC(=O)/C=C/c5ccccc5Cl)CC4)CC3)c2c1", "note": "(centres unmarked) [TCMDC-139887]", "% Inhibition": 39.39},
      {"molecule": "COc1ccc(N2CCc3c(-c4cccc5cnccc45)cc(C)nc32)c(C)c1", "note": "[TCMDC-136362]", "% Inhibition": -0.3846},
      {"molecule": "CCOC(=O)c1c(C)n(-c2ccccc2)c2ccc(O)cc12", "note": "[TCMDC-125483]", "% Inhibition": -27.27}
    ]}
  ]
}
